According to article PMC5700166:
Numbering of substitutions follows the chain as printed.

What was measured:
Experiment in all cases: protein-binding microarray (PBM); PBM: ~300 nM protein, 6 mM HEPES pH 7.8, 80 mM KCl, 0.5 mM EDTA, 0.5 mM EGTA, 6% glycerol, 35 ng/ul poly-dIdC, 1% milk, 1 h, room temperature; Ap Aiptasia and Nv Nematostella (sea anemones) / Co Capsaspora / Aq Amphimedon (sponge) / Dm Drosophila / Hu human; RHD is the Rel homology domain; high values mean tight binding
Settings in all cases: dsDNA, one strand shown
GST-Ap-NF-kB RHD = molecular target: T1, GST-Ap-NF-kB RHD (Exaiptasia pallida (Aiptasia), UniProt A0A913YAJ5 2-422)
T1 sequence: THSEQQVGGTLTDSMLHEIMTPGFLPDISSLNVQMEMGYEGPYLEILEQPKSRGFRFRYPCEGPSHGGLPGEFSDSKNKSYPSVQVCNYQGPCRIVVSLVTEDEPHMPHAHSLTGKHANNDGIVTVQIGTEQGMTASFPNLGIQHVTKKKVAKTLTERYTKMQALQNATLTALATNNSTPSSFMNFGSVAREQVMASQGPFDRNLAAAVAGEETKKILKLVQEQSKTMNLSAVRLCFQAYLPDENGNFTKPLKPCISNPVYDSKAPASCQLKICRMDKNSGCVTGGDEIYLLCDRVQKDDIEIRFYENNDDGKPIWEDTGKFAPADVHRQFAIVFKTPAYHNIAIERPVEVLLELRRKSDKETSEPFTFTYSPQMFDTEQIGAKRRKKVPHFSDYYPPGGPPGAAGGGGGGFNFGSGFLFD

[1] = molecular target: T2, GST-Nv-NF-kB (Cys allele) (Nematostella vectensis, UniProt E5G601 2-411)
T2 sequence: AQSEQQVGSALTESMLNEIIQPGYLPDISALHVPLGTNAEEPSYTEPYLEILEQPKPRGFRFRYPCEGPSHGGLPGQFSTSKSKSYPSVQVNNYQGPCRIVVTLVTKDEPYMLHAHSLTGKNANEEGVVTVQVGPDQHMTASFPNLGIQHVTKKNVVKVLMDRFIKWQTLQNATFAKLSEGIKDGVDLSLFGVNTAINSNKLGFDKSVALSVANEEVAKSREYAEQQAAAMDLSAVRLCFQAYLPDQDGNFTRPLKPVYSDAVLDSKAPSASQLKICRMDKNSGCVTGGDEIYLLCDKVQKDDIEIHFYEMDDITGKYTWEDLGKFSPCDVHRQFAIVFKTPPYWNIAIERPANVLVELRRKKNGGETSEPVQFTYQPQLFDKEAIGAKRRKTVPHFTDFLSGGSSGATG

[2] = molecular target: T3, GST-Nv-NF-kB (Ser allele) (Nematostella vectensis, UniProt A7UNT2 2-411)
T3 sequence: T2 sequence with Q21R, C66S, S207N, E215Q, V217A, E225K, A268E, D399E

GST-Co-NF-kB = molecular target: T4, GST-Co-NF-kB (Capsaspora owczarzaki, UniProt F1ARL5 200-546)
T4 sequence: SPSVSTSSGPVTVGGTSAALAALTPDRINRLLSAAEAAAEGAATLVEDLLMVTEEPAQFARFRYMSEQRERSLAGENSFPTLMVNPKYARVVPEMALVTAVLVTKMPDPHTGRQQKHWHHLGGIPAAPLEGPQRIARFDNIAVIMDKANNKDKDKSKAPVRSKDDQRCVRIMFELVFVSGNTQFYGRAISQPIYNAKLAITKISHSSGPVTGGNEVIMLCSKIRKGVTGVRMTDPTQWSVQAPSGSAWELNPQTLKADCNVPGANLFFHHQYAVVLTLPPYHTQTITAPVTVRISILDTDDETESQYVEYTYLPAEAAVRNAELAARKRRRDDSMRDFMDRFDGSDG

GST-Dm-Relish = molecular target: T5, GST-Dm-Relish (Drosophila melanogaster, UniProt Q94527 99-473)
T5 sequence: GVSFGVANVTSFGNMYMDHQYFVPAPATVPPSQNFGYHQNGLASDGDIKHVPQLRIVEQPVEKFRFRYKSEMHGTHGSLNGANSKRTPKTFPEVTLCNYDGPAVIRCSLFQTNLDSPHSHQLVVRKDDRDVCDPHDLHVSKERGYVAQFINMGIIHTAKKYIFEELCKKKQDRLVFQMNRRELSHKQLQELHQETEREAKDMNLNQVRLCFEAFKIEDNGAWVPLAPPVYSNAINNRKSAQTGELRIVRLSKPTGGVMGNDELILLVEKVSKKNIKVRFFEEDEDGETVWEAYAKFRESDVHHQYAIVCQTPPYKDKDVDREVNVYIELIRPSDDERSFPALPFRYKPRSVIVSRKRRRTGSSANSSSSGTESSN

GST-Aq-NF-kB = molecular target: T6, GST-Aq-NF-kB (Amphimedon queenslandica, UniProt A9Y5G7 2-389)
T6 sequence: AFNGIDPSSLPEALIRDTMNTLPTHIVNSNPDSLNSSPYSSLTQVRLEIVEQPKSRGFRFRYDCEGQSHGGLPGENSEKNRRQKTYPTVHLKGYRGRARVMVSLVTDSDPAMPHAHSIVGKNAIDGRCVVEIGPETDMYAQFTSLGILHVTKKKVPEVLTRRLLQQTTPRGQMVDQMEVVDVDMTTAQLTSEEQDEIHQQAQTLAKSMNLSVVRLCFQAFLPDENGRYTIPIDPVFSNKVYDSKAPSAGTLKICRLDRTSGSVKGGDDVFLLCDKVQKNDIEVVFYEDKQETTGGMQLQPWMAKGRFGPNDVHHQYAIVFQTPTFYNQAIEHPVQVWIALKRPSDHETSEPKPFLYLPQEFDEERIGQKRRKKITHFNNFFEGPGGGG

GST-Hu-p50 = GST-Hu-p50 (Homo sapiens, UniProt P19838 7-356)
Sequence of GST-Hu-p50 (P19838 7-356): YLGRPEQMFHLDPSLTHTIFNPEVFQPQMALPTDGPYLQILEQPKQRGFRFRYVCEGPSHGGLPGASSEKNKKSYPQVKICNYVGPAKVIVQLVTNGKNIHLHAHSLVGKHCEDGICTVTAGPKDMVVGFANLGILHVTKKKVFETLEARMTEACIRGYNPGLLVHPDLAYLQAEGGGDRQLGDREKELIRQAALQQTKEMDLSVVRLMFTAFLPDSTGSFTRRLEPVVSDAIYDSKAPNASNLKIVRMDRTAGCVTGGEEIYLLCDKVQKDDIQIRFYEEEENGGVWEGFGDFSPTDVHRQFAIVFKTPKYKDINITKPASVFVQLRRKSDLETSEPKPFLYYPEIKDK

Row | Sequence | binding signal (GST-Ap-NF-kB RHD) | binding signal [1] | binding signal [2] | binding signal (GST-Co-NF-kB) | binding signal (GST-Dm-Relish) | binding signal (GST-Aq-NF-kB) | binding signal (GST-Hu-p50)
1 | CCGATTAACATCAAAGTTCCCCCTGATGTTAATCGGGTCTTGATTCGCTTGACGCTGCTG | 8.84 z-score | 8.65 z-score | 9.29 z-score | 11.3 z-score | 8.65 z-score | 7.49 z-score | 6.75 z-score
2 | CCGATTAACATCAAAAAACCCCCTGATGTTAATCGGGTCTTGATTCGCTTGACGCTGCTG | 12.1 z-score | 11.4 z-score | 12.1 z-score | 5.28 z-score | 11.4 z-score | 9.82 z-score | 8.38 z-score
3 | CCGATTAACATCACTCATCCCCGTGATGTTAATCGGGTCTTGATTCGCTTGACGCTGCTG | 1.85 z-score | 3.17 z-score | 3.8 z-score | 2.78 z-score | 2.33 z-score | 2.51 z-score | 2.23 z-score
4 | CCGATTAACATCAAACAGCCCCCTGATGTTAATCGGGTCTTGATTCGCTTGACGCTGCTG | 3.65 z-score | 4.11 z-score | 2.49 z-score | 1.91 z-score | 2.9 z-score | 5.29 z-score | 3.92 z-score
5 | CCGATTAACATCAATTCCCCAGGTGATGTTAATCGGGTCTTGATTCGCTTGACGCTGCTG | 5.33 z-score | 5.44 z-score | 6.65 z-score | 6.18 z-score | 2.37 z-score | 3.8 z-score | 4.94 z-score
6 | CCGATTAACATCAAATAAGTCCCTGATGTTAATCGGGTCTTGATTCGCTTGACGCTGCTG | 4.69 z-score | 6.71 z-score | 7 z-score | 1.42 z-score | 5.96 z-score | 6.24 z-score | 4.56 z-score
7 | CCGATTAACATCAAAATCCCAGGTGATGTTAATCGGGTCTTGATTCGCTTGACGCTGCTG | 2.06 z-score | 1.42 z-score | 1.85 z-score | 1.6 z-score | 5.57 z-score | 2.06 z-score | 3.17 z-score
8 | CCGATTAACATCAAGAAGTTCCCTGATGTTAATCGGGTCTTGATTCGCTTGACGCTGCTG | 3.54 z-score | 3.73 z-score | 2.6 z-score | 2.42 z-score | 3.58 z-score | 4.79 z-score | 3.17 z-score
9 | CCGATTAACATCAAAAAAGTACCTGATGTTAATCGGGTCTTGATTCGCTTGACGCTGCTG | 4.63 z-score | 7.84 z-score | 11.4 z-score |  | 9.37 z-score | 5.47 z-score | 5.8 z-score
10 | CCGATTAACATCAGAAACCCCCCTGATGTTAATCGGGTCTTGATTCGCTTGACGCTGCTG | 9.47 z-score | 7.7 z-score | 7.63 z-score | 3.94 z-score | 9.65 z-score | 7.6 z-score | 6.97 z-score
11 | CCGATTAACATCAGGAGAGTACCTGATGTTAATCGGGTCTTGATTCGCTTGACGCTGCTG | 1.28 z-score | 2.32 z-score | 3.99 z-score |  | 2.54 z-score | 3.47 z-score | 2.62 z-score
12 | CCGATTAACATCACGGGGGAAACTGATGTTAATCGGGTCTTGATTCGCTTGACGCTGCTG | 7.25 z-score | 5.82 z-score | 8.94 z-score | 12.2 z-score | 3.91 z-score | 4.97 z-score | 6.34 z-score
